High-throughput results (PubChem BioAssay)
Only some compounds are listed: those with a hit (about 2.4% of all), similar ones and a draw of the others.
WRN helicase inh: blocks human WRN helicase; WRN helicase unwinding, fluorescent forked duplex, kinetic; Potency, µM (top dose mostly 114 µM), without a hit: at the top dose activity change, negative = inhibition, usual class: inhibitors; 360,000 compounds, 0.46% hits; AID 651768; note: % is set by controls: 0 for no effect and ±100 for the full control effect; nearly all actives have a fitted effect of over 55% in size
Target sequence (Q14191 whole entry, looked up): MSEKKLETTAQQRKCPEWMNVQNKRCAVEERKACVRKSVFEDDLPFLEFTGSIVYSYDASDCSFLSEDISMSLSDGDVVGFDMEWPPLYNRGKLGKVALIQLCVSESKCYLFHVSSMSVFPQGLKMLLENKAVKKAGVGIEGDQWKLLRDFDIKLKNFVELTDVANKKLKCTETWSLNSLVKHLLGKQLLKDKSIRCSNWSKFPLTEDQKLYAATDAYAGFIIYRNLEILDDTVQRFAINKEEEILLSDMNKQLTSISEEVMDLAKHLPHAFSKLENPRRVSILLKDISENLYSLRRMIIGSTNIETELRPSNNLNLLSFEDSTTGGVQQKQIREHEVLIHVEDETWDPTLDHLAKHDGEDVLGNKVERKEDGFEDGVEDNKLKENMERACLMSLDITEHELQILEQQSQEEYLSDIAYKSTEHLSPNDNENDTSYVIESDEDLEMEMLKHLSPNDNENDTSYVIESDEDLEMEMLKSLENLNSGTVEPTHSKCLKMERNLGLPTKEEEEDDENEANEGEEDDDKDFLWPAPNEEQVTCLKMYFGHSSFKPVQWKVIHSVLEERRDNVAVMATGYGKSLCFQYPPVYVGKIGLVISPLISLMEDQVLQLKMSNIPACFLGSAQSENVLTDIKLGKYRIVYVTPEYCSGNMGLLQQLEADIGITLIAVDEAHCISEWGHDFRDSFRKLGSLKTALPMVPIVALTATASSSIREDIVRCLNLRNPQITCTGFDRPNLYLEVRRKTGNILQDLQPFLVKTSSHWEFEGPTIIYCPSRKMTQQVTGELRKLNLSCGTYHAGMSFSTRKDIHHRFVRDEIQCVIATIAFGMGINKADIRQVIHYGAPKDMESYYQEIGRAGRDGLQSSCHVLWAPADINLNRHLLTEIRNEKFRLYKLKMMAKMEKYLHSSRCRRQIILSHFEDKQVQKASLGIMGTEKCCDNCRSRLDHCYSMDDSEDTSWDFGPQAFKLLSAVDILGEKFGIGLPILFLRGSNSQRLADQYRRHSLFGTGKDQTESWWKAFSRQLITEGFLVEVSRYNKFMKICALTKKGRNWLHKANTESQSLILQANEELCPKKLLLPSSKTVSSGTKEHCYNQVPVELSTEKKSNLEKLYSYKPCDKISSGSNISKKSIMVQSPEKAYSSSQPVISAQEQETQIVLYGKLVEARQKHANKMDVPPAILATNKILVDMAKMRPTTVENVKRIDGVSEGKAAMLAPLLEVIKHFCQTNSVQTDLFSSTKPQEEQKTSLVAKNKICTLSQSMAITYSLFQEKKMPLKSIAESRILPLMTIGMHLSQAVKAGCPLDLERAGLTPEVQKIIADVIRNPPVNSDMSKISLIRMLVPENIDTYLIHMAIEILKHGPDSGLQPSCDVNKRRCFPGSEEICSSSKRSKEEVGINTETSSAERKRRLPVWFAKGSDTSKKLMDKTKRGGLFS
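Fluorescence dequenching readout, ex 525 nm/em 598 nm, kinetic mode: forked duplex DNA (100 nM final) with adjacent fluorophore and quencher unwound by WRN (20 nM final) with 2 mM ATP. Compound preincubation 15 min, room temperature.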
Pol iota inh: blocks human DNA polymerase iota activity | Q9UNA4 | Pol iota fluorescent replication assay, 10 min | Potency, µM (top dose mostly 115 µM), inactives show at the top dose activity, negative = inhibition, usual class: inhibitors | 390,000 compounds, 1% hits | AID 588590
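Fluorescent replication assay read twice, at 0 min and 10 min after adding 50 nM (final) substrate. Enzyme (10 nM) and compounds were first incubated 15 min at room temperature; enzyme-free buffer wells were negative controls.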
POLB inh: inhibitors of human DNA polymerase beta. 340,000 compounds, 1.3% hits. Pol beta primer extension/strand displacement, fluorescence kinetic. Potency, µM (highest dose often 114 µM), for the others: at the highest dose activity change, negative = inhibition, most hits filed as inhibitors; note: % is set by controls: 0 for no effect and ±100 for the full control effect
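Human Pol beta at 10 nM; strand-displacement substrate 50 nM final. Compound exposure 15 min at room temperature before start, reaction 10 min at room temperature.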
FEN1 inhibitor: human FEN1 inhibition. Recombinant FEN1 flap cleavage, fluorescence, 15 min. 390,000 compounds, 0.35% hits. Potency, µM (series often up to 114 µM), inactives show at the top dose activity change, negative = inhibition, usual class: inhibitors. P39748; note: % is set by controls: 0 for no effect and ±100 for the full control effect; nearly all actives have a fitted effect of over 65% in size
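Quantitative HTS format: each compound was titrated, incubated with 10 nM nuclease for 15 min at room temperature, then challenged with flap substrate at 50 nM final. Signal change over 15 min gave concentration–effect curves.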
POLH inh: inhibitors of human DNA polymerase eta; Potency, µM (series often up to 114 µM), for the others: top-dose activity change, negative = inhibition, actives largely listed as inhibitors; recombinant Pol eta, fluorescent DNA replication assay; Q9Y253; AID 588591; 390,000 compounds, 1.2% hits; note: % is set by controls: 0 for no effect and ±100 for the full control effect
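Pol eta at 10 nM preincubated with compounds 15 min at room temperature; reaction started with fluorescent substrate (50 nM final) and read kinetically at 0 and 10 min.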
POLK inh: DNA polymerase kappa (human) inhibition; 400,000 compounds, 0.53% hits; purified Pol kappa, fluorescent DNA synthesis assay, 10 min; Potency, µM (top dose mostly 107 µM), for the others: at the highest dose activity, negative = inhibition, actives largely listed as inhibitors; note: % is set by controls: 0 for no effect and ±100 for the full control effect
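Kinetic fluorescence readout at 0 and 10 min followed reaction start with substrate at 50 nM final. Beforehand, enzyme (10 nM Pol kappa) stood 15 min with compound at room temperature; buffer-only wells were negative controls.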
* = called active by the depositor; ? = inconclusive; nt = not tested or not shown; [ ] = another dose, or the depositor's remark. Calls come from the whole dose curve; as a rule, active = well fitted curve in the direction sought with a large enough effect; inconclusive = small, poorly fitted or top-dose-only effect, or another doubt; inactive = no such curve, though single readings can be large; an effect the other way counts as inactive or inconclusive. Potency is the fitted concentration of half-maximal effect.

SMILES	WRN helicase inh	Pol iota inh	POLB inh	FEN1 inhibitor	POLH inh	POLK inh
CCC(C)NC(=O)c1ccccc1NC(=O)CN1C(=O)c2cccc3cccc1c23 (stereo not given)	nt	27%	0%	-13%	-4%	-6%
Cc1ccc(NC(=O)/C=C/c2ccc(Cl)cc2)c(Br)c1	nt	-21%	35%	-12%	-1%	-11%[60.1 µM]
O=C(CSc1ncccc1-c1nc2ccccc2[nH]1)NCc1ccco1	?	?	32µM*	?	25µM*	50µM*
O=C1C=CC(=O)N1N(c1ccccc1)c1ccccc1	35µM*	13%	19%	-14%	-4%	-12%
O=C1ON=C(c2ccccc2)/C1=C\c1ccco1	-6%	8%	32µM*	17%	-4%	-19%
O=C(Nc1cccc(S(=O)(=O)N2CCOCC2)c1)c1c2c(nc3ccccc13)CCC2	-15%[57.1 µM]	45µM*	10µM*	-5%	?	-38%
Cc1ccc([N+](=O)[O-])cc1S(=O)(=O)Nc1ccc(C(=O)NCC2CCCO2)cc1 (stereo not given)	-9%	?	nt	0%	79µM*	-11%
O=C(NCc1ccc(/C=c2\sc3n(c2=O)CCN=3)o1)C(=O)Nc1ccccc1	nt	nt	4.5µM*	nt	nt	nt
COc1cc2c(cc1OC)-c1c(OC)c(OC)cc3ccnc(c13)C2=O	-4%	24%	?	7.9µM*	?	?
NC(=O)COC(=O)c1c2c(nc3ccccc13)CCC2	-12%	?	?	-11%	35µM*	?
COc1ccc(N=C2NC(=O)/C(=C/c3ccco3)S2)cc1	-8%	?	?	-6%	-13%	-20%
COC(=O)c1sccc1S(=O)(=O)N1CCN(c2cccc(C)c2C)CC1	nt	0%	0%	-20%	-20%	0%
O=C(Nc1ccc(Cl)cc1Cl)c1cc(S(=O)(=O)N2CCC3(CC2)OCCO3)ccc1F	nt	-7%	-1%	15%	5%	-7%[60.1 µM]
O=c1cc(O)c2sc(Nc3ccc(Cl)c(F)c3)nc2[nH]1	?	15%	-26%	-34%	-8%	-16%
Cc1c(O)nc(SCC(=O)Nc2ccc3c4c(cccc24)CC3)n(-c2ccccc2)c1=O	-19%	61%	?	-12%	-15%	-3%
C=CCN1CCCC1CNC(=O)c1cc(S(N)(=O)=O)cc(OC)c1OC (stereo not given)	nt	nt	nt	nt	nt	3%[19.4 µM]
CCN1CCN(c2c(S(=O)(=O)c3ccc(C)c(C)c3)cnc3cc(OC)c(OC)cc23)CC1	nt	6%	11%	-23%	-15%	1%
O=c1c(-c2ccc(Cl)cc2)nc2cnc(N3CCOCC3)nc2n1Cc1ccc(F)cc1	nt	nt	nt	nt	nt	3%[60.1 µM]
CCn1c(C)cc(/C=C2\NC(=O)N(Cc3ccc(Cl)cc3)C2=O)c1C	-6%	18%	20%	-2%	0%	-22%
C=CS(=O)(=O)c1c2cc(OC)ccc2nc2ccc(OC)cc12	?	28µM*	nt	?	?	-22%
COc1ccc2nc(N3CCCCC3)c(/C=C3\SC(=S)NC3=O)cc2c1	?	-11%	-21%	11%	35µM*	8%
COc1cc(C)c(Cl)cc1S(=O)(=O)n1cnc2ccccc21	-11%	9%	89µM*	-2%	-12%	-19%
O=C(Nc1cccc(Cl)c1)OCC#CCCl	nt	nt	nt	nt	nt	27µM*
O=C(CCn1c(=O)oc2ccccc21)NCc1ccc2c(c1)OCO2	4%	2%	-2%	10%	-9%	6%
O=C(CSc1nnc(NC(=O)c2ccccc2Cl)s1)Nc1ccc2c(c1)oc1ccccc12	nt	nt	32µM*	nt	nt	nt
SMILES	WRN helicase inh	Pol iota inh	POLB inh	FEN1 inhibitor	POLH inh	POLK inh
N#Cc1c(NC(=O)CCC(=O)O)sc2c1CCCCC2	-30%	?	-10%	0%	?	-13%
CCOC(=O)N1CCN(C(=O)CN2C(=O)/C(=C\c3cccc(OC)c3)SC2=S)CC1	nt	9%	nt	-5%	nt	-1%
CCN(CC)c1ccc(C(=C2C=CC(=[N+](CC)Cc3cccc(S(=O)(=O)[O-])c3)C=C2)c2ccc(N(CC)Cc3cccc(S(=O)(=O)O)c3)cc2)cc1	nt	nt	nt	nt	nt	4.2µM*
COc1ccc(-c2nc3ccc(N4CCCC4)cc3c(=O)[nH]2)cc1OC	?	?	40µM*	?	?	-3%
Cc1nnsc1S(=O)c1ccc(Cl)cc1 (stereo not given)	0%	-26%	12%	18%	-3%	-15%
CCCCC[n+]1cccc2c3ccccc3ccc21	-7%	32%	1%	-12%	-19%	3%[60.1 µM]
C=CC(=O)Nc1cccc(Nc2nc(N[C@H]3CC[C@H](N(C)C)CC3)nc3c2ncn3C(C)C)c1	?	?	nt	50µM*	?	-22%
CCOc1cc(C=O)cc(N=Nc2cccc([N+](=O)[O-])c2)c1O	2%	23%	-1%	-14%	-14%	-23%
O=C1C([N+](=O)[O-])=C(O)c2cccc3cccc1c23	nt	nt	11µM*	nt	nt	nt
CCOc1ccc2cc(C3CC(c4ccco4)=NN3S(C)(=O)=O)c(=O)[nH]c2c1 (stereo not given)	-4%[11.6 µM]	35µM*	16%	-5%	?	-27%
O=C(O)c1ccc(COc2ccccc2/C=C2\NC(=O)N(Cc3ccc(F)cc3)C2=O)cc1	-21%	?	?	?	?	-21%
CC[Si](CC)(CC)O[C@H]([C@@H](C)COCOC)[C@@H](C)COCc1ccc(OC)cc1	nt	30%	nt	15%	nt	-4%
COc1ccc(S(=O)(=O)Nc2ccc(O)c3ccccc23)cc1	79µM*	20µM*	8%	?	-17%	-7%
COc1ccc(S(=O)(=O)Nc2cc3c(cc2NCc2ccccc2)n(C)c(=O)n3C)cc1	nt	11%	6%	-12%	-14%	-21%
Cc1ccnc(NS(=O)(=O)c2ccc(CC(C)C)cc2)c1	6%	-22%	100µM*	10%	1%	-3%
O=C(Cn1c(=O)oc2ccccc21)NCc1ccccc1Cl	nt	6%	-12%	1%	-9%	-11%[60.1 µM]
O=[N+]([O-])c1cc([N+](=O)[O-])c2nonc2c1Nc1ccc(O)cc1	0%[11.6 µM]	2.5µM*	14%	?	10%	-24%
O=C(Cc1ccc(Cl)cc1)NO	nt	25%	nt	29%	nt	11%
CCCn1c2ccccc2c2cnn(CC(=O)NCCCN(Cc3ccccc3)C(C)C)c(=O)c21	nt	15%	42%	?	-2%	-1%
